Several values for one entry are separate records, joined by “and”; a condition that tells them apart may be missing. Identical values can stand only once. This is part of a sample that, as a whole, favours compounds with a hit. Of some 79,000 tested, about 15% had one in any assay. The source holds several records for some structures; these can differ, active in one and inactive in another. Activity calls are given as the source filed them. Cut-off read from the data, not from the text of the source: active = growth inhibition above about 70%; inactive = the rest.
How the values were obtained:
[1] = NCI Yeast Anticancer Drug Screen. Data for the wt1 strain (AID 149);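 note: 0% = growth of vehicle-treated wt1 cultures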; conditions: S. cerevisiae wt1 strain (SPY 50644) growth inhibition, stronger effect = higher value
Procedure, shortened: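 The wt1 strain was treated with compounds, and growth was compared with vehicle-treated cultures to give inhibition.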

[2] = NCI Yeast Anticancer Drug Screen. Data for the rad50EPP+ strain (AID 151);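 note: 0% = growth of vehicle-treated control cultures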; conditions: S. cerevisiae rad50 mutant strain, stronger effect = higher value
Procedure, shortened: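 Read-out is yeast growth inhibition relative to vehicle; cells used were the rad50EPP+ strain.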

[3] = NCI Yeast Anticancer Drug Screen. Data for the mgt1 strain (AID 153); conditions: S. cerevisiae mgt1 mutant growth inhibition, stronger effect = higher value
Procedure, shortened: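 Measured: inhibition of mgt1 yeast growth by compound, normalized to vehicle-treated cultures.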

[4] = NCI Yeast Anticancer Drug Screen. Data for the rad50 strain (AID 155);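 note: 0% = growth of vehicle-only cultures of the same strain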; conditions: S. cerevisiae rad50 strain growth inhibition, stronger effect = higher value
Procedure, shortened: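 Cells are treated with compound, grown, and their growth is then scored against vehicle-only cultures of the same repair-deficient yeast strain.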

[5] = NCI Yeast Anticancer Drug Screen. Data for the mec2-1 strain (AID 157); conditions: S. cerevisiae mec2-1 strain, stronger effect = higher value
Procedure, shortened: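 Using mec2-1 yeast: add compound, measure growth, express inhibition versus vehicle-treated cultures.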

[6] = NCI Yeast Anticancer Drug Screen. Data for the CLN2oe strain (AID 163);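 note: 0% = growth of vehicle-only control cultures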; conditions: S. cerevisiae CLN2oe strain, stronger effect = higher value
Procedure, shortened: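 Whole-cell yeast growth assay. A strain engineered for altered cell-cycle control received compound, and inhibition relative to vehicle-treated cultures was recorded.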

[7] = NCI Yeast Anticancer Drug Screen. Data for the cln2 rad14 strain (AID 165);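 note: 0% = growth equal to vehicle treated cultures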; conditions: S. cerevisiae cln2 rad14 strain, stronger effect = higher value
Procedure, shortened: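 Yeast strain cln2 rad14, bearing defects in cell cycle control and DNA repair, serves as the test system; values reflect growth inhibition compared with vehicle.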

[8] = NCI Yeast Anticancer Drug Screen. Data for the bub3 strain (AID 167); conditions: S. cerevisiae bub3 mutant strain, stronger effect = higher value
Procedure, shortened: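 Part of a panel of yeast mutants defective in DNA damage repair or cell cycle regulation. Each strain is grown with compound, and inhibition is calculated relative to solvent-treated cultures.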

[9] = NCI Yeast Anticancer Drug Screen. Data for the wt2 strain (AID 169);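 note: 0% = growth of vehicle-treated yeast cultures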; conditions: S. cerevisiae wt2 strain growth inhibition, stronger effect = higher value
Procedure, shortened: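 Treated yeast vs. vehicle-treated yeast: growth inhibition determined.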

[10] = NCI Yeast Anticancer Drug Screen. Data for the mlh1 strain (AID 171);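 note: 0% = growth of vehicle-treated control cultures of the same strain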; conditions: S. cerevisiae mlh1 strain growth inhibition, stronger effect = higher value
Procedure, shortened: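 A yeast strain with a defined genetic lesion serves as the test organism. Cultures receive compound or vehicle, and growth is measured.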

[11] = NCI Yeast Anticancer Drug Screen. Data for the sgs1 strain (AID 173);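 note: 0% = growth of vehicle-only control cultures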; conditions: S. cerevisiae sgs1 mutant, stronger effect = higher value
Procedure, shortened: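 A genetically defined yeast mutant is incubated with the test compound, and its growth is compared to that of the same strain given vehicle.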

[12] = NCI Yeast Anticancer Drug Screen. Data for the rad18 strain (AID 177); conditions: S. cerevisiae rad18 mutant growth inhibition, stronger effect = higher value
Procedure, shortened: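 Measured value is growth inhibition of a yeast strain bearing a DNA repair alteration, referenced to vehicle-treated cells.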

[13] = at 5.0 µM (retest, dose inferred, filed as 0.5)
[14] = at 50.0 µM (retest, dose inferred, filed as 5.0)

Cc1cnc(/C=N\NC(N)=S)c2cccc(N)c12
growth inhibition ([1]; at 1.2 µM): -63% (inactive) | growth inhibition ([1]; at 3.7 µM): -49% (inactive) | growth inhibition ([1]; at 11.0 µM): -36% (inactive) | growth inhibition ([1]; at 33.0 µM): 58% (inactive) | growth inhibition ([1]; at 100.0 µM): 90% (active) | growth inhibition ([2]; at 1.2 µM): -68% (inactive) | growth inhibition ([2]; at 3.7 µM): -57% (inactive) | growth inhibition ([2]; at 11.0 µM): -45% (inactive) | growth inhibition ([2]; at 33.0 µM): -38% (inactive) | growth inhibition ([2]; at 100.0 µM): -4% (inactive) | growth inhibition ([3]; at 1.2 µM): -78% (inactive) | growth inhibition ([3]; at 3.7 µM): -69% (inactive) | growth inhibition ([3]; at 11.0 µM): -12% (inactive) | growth inhibition ([3]; at 33.0 µM): 43% (inactive) | growth inhibition ([3]; at 100.0 µM): 84% (active) | growth inhibition ([4]; at 1.2 µM): -81% (inactive) | growth inhibition ([4]; at 3.7 µM): -43% (inactive) | growth inhibition [4, 13]: 13% (inactive) and 15% (inactive) | growth inhibition ([4]; at 11.0 µM): -69% (inactive) | growth inhibition ([4]; at 33.0 µM): 28% (inactive) | growth inhibition [4, 14]: 80% (active) and 71% (active) | growth inhibition ([4]; at 50.0 µM): 62.3% (inactive) and 60% (inactive) | growth inhibition ([4]; at 100.0 µM): 83% (active) | growth inhibition ([5]; at 1.2 µM): -19% (inactive) | growth inhibition ([5]; at 3.7 µM): -48% (inactive) | growth inhibition [5, 13]: 7% (inactive) and 21% (inactive) | growth inhibition ([5]; at 11.0 µM): 13% (inactive) | growth inhibition ([5]; at 33.0 µM): 82% (active) | growth inhibition [5, 14]: 87% (active) and 86% (active) | growth inhibition ([5]; at 50.0 µM): 74% (active) and 60% (inactive) | growth inhibition ([5]; at 100.0 µM): 94% (active) | growth inhibition ([6]; at 1.2 µM): -16% (inactive) | growth inhibition ([6]; at 3.7 µM): -39% (inactive) | growth inhibition ([6]; at 11.0 µM): -29% (inactive) | growth inhibition ([6]; at 33.0 µM): 30% (inactive) | growth inhibition ([6]; at 100.0 µM): 63% (inactive) | growth inhibition [7, 13]: -8% (inactive) and 9% (inactive) | growth inhibition [7, 14]: 66% (inactive) and -55% (inactive) | growth inhibition ([7]; at 50.0 µM): 42.1% (inactive) and 70% (active) | growth inhibition ([8]; at 1.2 µM): -69% (inactive) | growth inhibition ([8]; at 3.7 µM): -60% (inactive) | growth inhibition [8, 13]: 15% (inactive) and 9% (inactive) | growth inhibition ([8]; at 11.0 µM): -50% (inactive) | growth inhibition ([8]; at 33.0 µM): 25% (inactive) | growth inhibition [8, 14]: 87% (active) and -11% (inactive) | growth inhibition ([8]; at 50.0 µM): 48.4% (inactive) and 75.1% (active) | growth inhibition ([8]; at 100.0 µM): 80% (active) | growth inhibition ([9]; at 1.2 µM): -73% (inactive) | growth inhibition ([9]; at 3.7 µM): -48% (inactive) | growth inhibition ([9]; at 11.0 µM): 5% (inactive) | growth inhibition ([9]; at 33.0 µM): 56% (inactive) | growth inhibition ([9]; at 100.0 µM): 91% (active) | growth inhibition ([10]; at 1.2 µM): -75% (inactive) | growth inhibition ([10]; at 3.7 µM): -79% (inactive) | growth inhibition ([10]; at 11.0 µM): -43% (inactive) | growth inhibition ([10]; at 33.0 µM): 27% (inactive) | growth inhibition ([10]; at 100.0 µM): 87% (active) | growth inhibition ([11]; at 1.2 µM): -39% (inactive) | growth inhibition ([11]; at 3.7 µM): -42% (inactive) | growth inhibition ([11]; at 11.0 µM): -13% (inactive) | growth inhibition ([11]; at 33.0 µM): 49% (inactive) | growth inhibition ([11]; at 100.0 µM): 94% (active) | growth inhibition ([12]; at 1.2 µM): -144% (inactive) | growth inhibition ([12]; at 3.7 µM): -115% (inactive) | growth inhibition ([12]; at 11.0 µM): -88% (inactive) | growth inhibition ([12]; at 33.0 µM): 25% (inactive) | growth inhibition ([12]; at 100.0 µM): 85% (active)

Source: PubChem BioAssay (NCI)
